Compound activity as filed in PubChem BioAssay.
Most compounds without a hit are left out; they make up all but 15% or so of the library.
TDP1 cell CPT: qHTS for Inhibitors of human tyrosyl-DNA phosphodiesterase 1 (TDP1): qHTS in cells in presence of CPT. 420,000 tested, 12% active. AID 686979, 2013. Potency, µM (top dose mostly 46.2 µM), usual class: inhibitors. chicken DT40 Tdp1-/-;hTDP1 cells + 20 nM CPT, ATP luminescence, 48 h; further: nearly all actives have a fitted effect of over 55% in size
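Chicken DT40 Tdp1-/- cells complemented with human TDP1, 400 cells/well, exposed to compounds plus 20 nM camptothecin for at least 48 h at 37 C; viability read as ATP content by CellTiter-Glo luminescence.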
VP16 counter: VP16 counterscreen qHTS for inhibitors of ROR gamma transcriptional activity | Drosophila S2 Gal4-VP16 UAS-luciferase, luminescence, 20 h | Potency, µM (titrated, usually from 53.6 µM), most hits filed as inhibitors | 310,000 tested, 3.5% active;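 further: Gal4-VP16 expression switched on by copper sulfate through the metallothionein promoter; nearly all actives have a fitted effect of over 50% in size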
TDP1 cell noCPT: qHTS for Inhibitors of human tyrosyl-DNA phosphodiesterase 1 (TDP1): qHTS in cells in absence of CPT; DT40 Tdp1-/- hTDP1 cells, no CPT, ATP luminescence, 48 h; Potency, µM (series often up to 46.2 µM), actives largely listed as inhibitors; 420,000 tested, 15% active; AID 686978, 2013; further: nearly all actives have a fitted effect of over 55% in size
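Seeded 400 DT40-hTDP1 cells/well (vehicle DMSO, no 20 nM CPT); pinned compounds; ≥48 hr at 37 °C; CellTiter-Glo luminescence as viability measure.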
12-LOX inh: Primary qHTS assay for inhibitors of human arachidonate 12S-lipoxygenase (ALOX12): Round 2; purified 12hLO, xylenol orange hydroperoxide absorbance; 580,000 tested, 1.1% active; Potency, µM (highest dose often 108 µM), most hits filed as inhibitors; Polyunsaturated fatty acid lipoxygenase ALOX12 (Homo sapiens), P18054
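Purified human 12hLO at 150 nM in 25 mM Hepes, 0.01% Triton X-100, pH 7.0, preincubated 15 min at room temperature with compound. Reaction started with 40 uM arachidonic acid, 30 min at room temperature. Hydroperoxide measured by Fe-xylenol orange, 573/405 nm absorbance ratio.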
ELG1 DNA repair: qHTS screen for small molecules that inhibit ELG1-dependent DNA repair in human embryonic kidney (HEK293T) cells expressing luciferase-tagged ELG1. HEK293T ELG1-luciferase reporter, luminescence, 16 h; DNA damage induced by 5-fluorouridine. Potency, µM (series often up to 46.1 µM), actives largely listed as inhibitors. 330,000 tested, 2.3% active; further: nearly all actives have a fitted effect of over 55% in size
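Step one: seed 2,000 cells per well. Step two: pin-transfer compound or DMSO alongside 5-fluorouridine. Step three: incubate 16 hr, 37 °C, 5% CO2. Step four: add ONE-Glo, wait 30 min, read luminescence.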
RORg inh: qHTS for inhibitors of ROR gamma transcriptional activity | Drosophila S2 Gal4-RORgamma UAS-luciferase reporter, 20 h | Nuclear receptor ROR-gamma (Mus musculus), P51450 | 310,000 tested, 5.4% active | AID 2551, 2010 | Potency, µM (titrated, usually from 53.6 µM), most hits filed as inhibitors; further: nearly all actives have a fitted effect of over 60% in size
Target sequence (P51450 whole entry, looked up, the tested form may be a part): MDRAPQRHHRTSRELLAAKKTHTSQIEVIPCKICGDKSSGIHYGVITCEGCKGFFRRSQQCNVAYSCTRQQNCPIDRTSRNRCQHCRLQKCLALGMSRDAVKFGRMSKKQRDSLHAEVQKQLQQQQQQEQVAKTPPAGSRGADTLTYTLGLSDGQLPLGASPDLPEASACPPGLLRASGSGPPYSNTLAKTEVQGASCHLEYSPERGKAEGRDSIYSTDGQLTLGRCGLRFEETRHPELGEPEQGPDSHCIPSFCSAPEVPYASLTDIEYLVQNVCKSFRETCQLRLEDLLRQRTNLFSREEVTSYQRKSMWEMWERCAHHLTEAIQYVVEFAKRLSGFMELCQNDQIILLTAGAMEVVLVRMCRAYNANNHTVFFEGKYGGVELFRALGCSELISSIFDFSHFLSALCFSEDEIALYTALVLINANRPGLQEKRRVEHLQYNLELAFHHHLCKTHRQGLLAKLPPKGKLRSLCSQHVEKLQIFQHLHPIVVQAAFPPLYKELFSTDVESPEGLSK
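Read-out: Photinus luciferase luminescence; inhibitors lower reporter signal. Insect Schneider cells with Gal4-ROR gamma fusion under metallothionein promoter, UAS reporter; 700 uM final copper sulfate induction, 20 hr, ambient temperature.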
Hits are given with their value; 0 = inactive; ? = inconclusive; - = no result shown. The call rests on the fitted dose curve; in most records, active means well fitted curve in the direction sought with a large enough effect; inconclusive means small, poorly fitted or top-dose-only effect, or another doubt; inactive means no such curve, though single readings can be large; an effect the other way counts as inactive or inconclusive.

SMILES	TDP1 cell CPT	VP16 counter	TDP1 cell noCPT	12-LOX inh	ELG1 DNA repair	RORg inh
CCSC1=NSC2=NC(=O)/C(=C\c3coc4ccccc4c3=O)C(=N)N12	0	0	?	45µM	0	0
Cc1ccc(NC(=S)NCc2ccccc2)cc1C	0	-	?	?	-	-
Cc1cccc(NC(=O)C2CCCN2C(=O)OCc2ccccc2)c1 (configuration not stated)	0	-	0.058µM	0	0	-
COc1ccc2nc3n(c2c1)[C@@H](CNC(C)C)COC3	-	-	-	0	-	-
O=C(N/N=C/c1cccc2ccccc12)c1n[nH]c2c1CCCC2	4.61µM	0	4.11µM	0	0	0
Nc1c(NCCC2=CCCCC2)c(=O)[nH]c(=O)n1Cc1ccccc1	26µM	?	6.5µM	0	0	0
CCCc1cc2c(cc1N(C)S(=O)(=O)c1ccccc1)OCO2	3.66µM	-	3.66µM	0	-	-
CC(C)CC(=O)N1CCCCCNC(=O)[C@H]2C[C@H](C(=O)N3CCc4ccccc4C3)C[C@H]21	-	-	-	0	-	-
O=C(O)C(c1c[nH]c2ccc(Cl)cc12)N1CCN(c2nsc3ccccc23)CC1 (configuration not stated)	-	-	-	0	-	-
CC(C)(C)C(c1nc2ccccc2[nH]1)n1c(-c2cc(Cl)cc(Cl)c2)nc2ccccc21 (configuration not stated)	?	-	16µM	0	-	-
CC(=O)NNC(=S)Nc1cccc(Cl)c1Cl	-	-	-	0	-	-
COCCC1=NN(C(=O)c2ccncc2)C(O)(C(F)(F)F)C1 (configuration not stated)	-	-	-	0	-	-
COc1ccc(/C=C2/CCn3c2nc2cc(Cl)ccc2c3=O)cc1O	-	-	-	1.8µM	-	-
CCOc1ccc(CN(C)CC(=O)NCc2ccc(F)cc2)cc1	?	0	21µM	0	0	0
O=C1C(Cl)=C(NC2CCc3ccccc32)C(=O)c2ncccc21 (configuration not stated)	-	4.5µM	-	-	-	4.5µM
CN(C)S(=O)(=O)c1cccc(-c2nn(-c3ccccc3)cc2/C=C(\C#N)c2nc3ccccc3[nH]2)c1	5.17µM	0	5.8µM	0	2.59µM	0
Cc1ccc2nsnc2c1NC(=O)c1ccc([N+](=O)[O-])cc1	0	?	?	0	16.4µM	7.94µM
CCC(=O)N1CCN(c2ccccc2NC(=O)COc2cc(C)ccc2C(C)C)CC1	16.4µM	0	23.1µM	0	?	0
CCN(CC)c1ccc(/C=N/NC(=O)OC)c(O)c1	?	?	25.9µM	0	?	?
CCOc1ccc(/C=N/NC(=S)Nc2c(C)cccc2C)cc1	20.6µM	2µM	20.6µM	?	18.4µM	1µM
COc1ccc(C2C(C(=O)c3ccc(C)o3)=C(O)C(=O)N2c2cc(C)on2)cc1OC (configuration not stated)	0	0	0	?	0	0
Cc1cc(N2CCCC2)ccc1NC(=O)COc1cccc(C(F)(F)F)c1	8.2µM	?	4.6µM	0	?	11µM
COC(=O)[C@@H]1CC[C@H](C)[C@@H](c2ccc(C)cc2)N1C(=O)c1ccc(/C=N/O[C@@H](C)c2cn([C@H](CO)Cc3ccccc3)nn2)cc1	-	0	-	-	15µM	?
C=COCCNC(=S)Nc1ccccc1	0	0	0	?	?	0
Cc1nc2ccc(NC(=O)N(C)c3ccccc3)cc2s1	0	0	0	0	?	0
CCOC(=O)COc1ccc2nsnc2c1Cl	0	0	0	0	?	0
Nc1cccc(C(=O)c2ccc(F)cc2)c1	-	-	-	0	-	-
C/C(Cn1nnc([N+](=O)[O-])n1)=N\NC(=O)c1ccc(Cl)c(Cl)c1	18µM	?	16µM	0	0	13µM
O=C(O)CCCC(=O)N[C@H]1CO[C@H]2[C@@H]1OC[C@@H]2Nc1nccc(-c2cccc(F)c2)n1	-	-	-	0	-	-
